In the OligoGym collection:

Each sequence was assayed against FGA (assay: pooled miR-30 sensor sort-seq; sequence = guide strand). Conditions: shRNA.
Further: reference of the scale not given here.

| Sequence | sensor-assay potency score (higher = more potent) |
| --- | --- |
| TTGACTTCATCAATCAACCCTT | -0.0172 |
| TCAATCAACCCTTTCATCCTGC | 0.452 |
| TTCAGGACTTCAATTCTGCTTC | -0.0905 |
| TTCAGTGATCCATCCATTCTTT | -0.0325 |
| TGTCTTTCCACAACCCTTGGGC | 0.289 |

What follows are sequences tested against FGF1 in the same assay as above. Conditions: shRNA.

| Sequence | sensor-assay potency score (higher = more potent) |
| --- | --- |
| TTCTTCTCTGCATGCTTCTTGG | -0.847 |
| TTGCTTTCTGGCCATAGTGAGT | -1.34 |
| TGAATGTGCTGGTCGCTCCTGT | -0.0696 |
| TTGGATATATAGGTGTTGTAAT | -0.998 |
| TTTCTGGCCATAGTGAGTCCGA | -0.918 |
| TCATTTGGTGTCTGTGAGCCGT | -0.0568 |
| AGGCAGATTAAACTTCTCGGTC | -1.58 |
| TCTGGCCATAGTGAGTCCGAGG | -1.16 |
| TTAAACTTCTCGGTCAGGGCTG | -0.0976 |
| AACAAGATTGCTTTCTGGCCAT | -0.264 |
| TAGTGAGTCCGAGGACCGCGTT | -1.55 |
| TAATGGTTCTCCTCCAGCCTTT | -0.798 |
| TTTGCAGCTCCCATTCTTCTTG | -0.462 |
| TATATAGGTGTTGTAATGGTTC | -0.522 |
| TAAACTTCTCGGTCAGGGCTGT | 0.184 |
| TTGCAGCTCCCATTCTTCTTGA | -1.07 |
| TGGGCTTCTTGTAATTCCCTGG | -0.134 |
| TTCCAGGAACAAACATTCCTCA | -0.434 |
| TTCTTGGATATATAGGTGTTGT | -1.22 |
| TTGGGCTTCTTGTAATTCCCTG | -0.211 |
| TTTCCAGGAACAAACATTCCTC | -0.373 |
| TTCTCTGCATGCTTCTTGGATA | -0.722 |
| ATTTGGTGTCTGTGAGCCGTAT | -0.909 |
| TTTGGTGTCTGTGAGCCGTATA | -0.694 |

These sequences were tested against FGF23 in the same assay as above. Conditions: shRNA.

| Sequence | sensor-assay potency score (higher = more potent) |
| --- | --- |
| TTGCCTCTGAAATCCATGCAGA | -1.09 |
| ATCCTCTGATCTGATCATCAGG | -1.39 |
| TGGAACCTGCAGTTCTCCGGGT | -0.566 |
| TCTGATCTGATCATCAGGGCAC | 0.338 |
| TATCTTCTGCTCATCACACCTG | 0.064 |
| TGGATCTGCAGGTGGTAGCTGT | -0.923 |
| TTGGAACCTGCAGTTCTCCGGG | 0.14 |
| TTCTGCTCATCACACCTGTAAT | -1.67 |
| TAATGGGTCACTGGCCATCGGG | -1.63 |
| TCCATGCAGAGGTATCTTCTGC | -1.48 |
| TTCTTGTGGATCTGCAGGTGGT | -1.08 |
